Outcome and AC50 data for four compounds are collected here from PubChem BioAssay (EPA / NIEHS).

The term AC50 denotes the midpoint of the concentration-response curve, whichever way the signal moves.

Experiment [1] is described as follows: ATG_GLI_CIS: Attagene CIS-FACTORIAL HepG2 Assay for human Zinc Finger Protein GLI1 (AID 2282945). The settings on record: HepG2, Attagene cis-factorial reporter mRNA, GLI element; actives raise or lower the signal. The procedure, abridged: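 Bidirectional curve fits relative to DMSO, using reporter mRNA levels from RT-PCR plus capillary electrophoresis. Cells were HepG2 transiently carrying cis-regulated reporter constructs, harvested 24 h after dosing.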

Experiment [2] is described as follows: ATG_ISRE_CIS: Attagene CIS-FACTORIAL HepG2 Assay for human Interferon Regulatory Factor 1 (IRF1) binding to an Interferon-Stimulated Response Element (ISRE) (AID 2282948). The settings on record: HepG2 ISRE cis-reporter (Attagene), mRNA transcription readout; actives raise or lower the signal. The procedure, abridged:
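Transiently transfected HepG2 cells carrying cis-element reporter units, dosed 24 hours. Reporter mRNA quantified by RT-PCR, fluorescent primer extension, HpaI digestion and capillary electrophoresis. Bidirectional fitting relative to DMSO.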

Experiment [3] can be described thus: ATG_M_32_CIS: Attagene CIS-FACTORIAL HepG2 Assay for M32 Transcription Factor (Internal Marker) (AID 2282949).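 Also: background control marker of the multiplexed CIS panel rather than a real target.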 The settings on record: HepG2 Attagene cis-factorial M32 reporter, mRNA; actives raise or lower the signal. Put shortly: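 Internal background marker read-out: RT-PCR/capillary electrophoresis fluorescence of reporter transcripts from transiently transfected HepG2 cells after 24 h chemical exposure. Activity fitted bidirectionally relative to DMSO negative control.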

A short description of experiment [4]: ATG_M_06_CIS: Attagene CIS-FACTORIAL HepG2 Assay for M06 Transcription Factor (Internal Marker) (AID 2282950). The settings on record: HepG2 Attagene CIS-FACTORIAL M06 internal marker reporter; actives raise or lower the signal. The procedure, abridged:
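Internal background marker within multiplexed cis-reporter HepG2 system. Cells transiently transfected, dosed 24 h; reporter mRNA measured by RT-PCR, HpaI digestion and capillary electrophoresis. Bidirectional fit relative to DMSO.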

Experiment [5] has as its target Hypoxia-inducible factor 1-alpha (Homo sapiens) (UniProt Q16665). In words: ATG_HIF1a_CIS: Attagene CIS-FACTORIAL HepG2 Assay for human Hypoxia Inducible Factor 1 (HIF1A) (AID 2282951). The settings on record: HepG2 Attagene cis-factorial HIF1a reporter transcription; actives raise or lower the signal. The procedure, abridged: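 HepG2, transient cis-reporter library, 24 h dosing. RNA → RT (oligo dT) → PCR → 6-FAM primer extension → HpaI → CE. Bidirectional curve fit vs DMSO.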

The target of experiment [6] is Hepatocyte nuclear factor 6 (Homo sapiens) (UniProt Q9UBC0). In words: ATG_HNF6_CIS: Attagene CIS-FACTORIAL HepG2 Assay for human Hepatocyte Nuclear Factor 6 (HNF6) (AID 2282952). The settings on record: HepG2 Attagene cis-factorial HNF6 reporter transcription; actives raise or lower the signal. Put shortly:
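HepG2 cells transiently transfected with cis-element-driven multiplexed reporter units measuring endogenous transcription factor activity. After 24 h exposure, reporter mRNA quantified by RT-PCR, FAM-labelled fragments and capillary electrophoresis; bidirectional fitting versus DMSO.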

Experiment [7] has as its target Heat shock factor protein 1 (Homo sapiens) (UniProt Q00613). In words: ATG_HSE_CIS: Attagene CIS-FACTORIAL HepG2 Assay for human Heat Shock Transcription Factor 1 (HSE) (AID 2282953). The settings on record: HepG2 HSE cis-reporter, Attagene RNA transcription; actives raise or lower the signal. Put shortly: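 HepG2 cells transfected with cis-promoter reporter units sensing endogenous transcription factor activity; reporter mRNA quantified 24 h post-dose by RT-PCR and capillary electrophoresis of 6-FAM-labelled products. Bidirectional fitting against DMSO.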

Experiment [8] in a line: ATG_MRE_CIS: Attagene CIS-FACTORIAL HepG2 Assay for human Metal Responsive Element (MRE) (AID 2282954). The settings on record: HepG2 MRE cis-reporter transcription, Attagene multiplex; actives raise or lower the signal. Put shortly: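 After a 24 h chemical exposure, transiently transfected HepG2 cells yield RNA whose reporter sequences are amplified, FAM-labelled and sized by capillary electrophoresis. Curves are fitted bidirectionally relative to DMSO.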

Experiment [9] concerns the target Paired box protein Pax-6 (Homo sapiens) (UniProt P26367). In words: ATG_Pax6_CIS: Attagene CIS-FACTORIAL HepG2 Assay for human Paired Box 6 (PAX6) (AID 2282956). The settings on record: HepG2 CIS-FACTORIAL PAX6 reporter transcription, RNA readout; actives raise or lower the signal. The procedure, abridged: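 HepG2 cells transiently transfected with cis-promoter-driven multiplexed reporter units sensing endogenous transcription factor activity; 24 h chemical exposure. Reporter mRNA quantified by RT-PCR, 6-FAM labelling, HpaI digestion and capillary electrophoresis; bidirectional fit versus DMSO baseline.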

Experiment [10] is described as follows: ATG_PXRE_CIS: Attagene CIS-FACTORIAL HepG2 Assay for human Pregnane X Receptor Element (PXRE) (AID 2282957). The settings on record: HepG2 Attagene CIS-FACTORIAL PXRE reporter, mRNA; actives raise or lower the signal. Put shortly:
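HepG2 cells transiently transfected with cis-element-driven multiplexed reporter units; after 24 h chemical exposure, reporter mRNA measured by RT-PCR, 6-FAM labelling, HpaI digestion and capillary electrophoresis. Bidirectional fitting relative to DMSO.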

The nature of experiment [11]: ATG_RORE_CIS: Attagene CIS-FACTORIAL HepG2 Assay for human RAR-related Orphan Receptor Element (RORE) (AID 2282959). The settings on record: HepG2 Attagene cis-factorial RORE reporter, mRNA; actives raise or lower the signal. Put shortly:
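Multiplexed reporter assay measuring mRNA induction from a cis promoter element in transiently transfected HepG2 cells after 24 h treatment. Detection via RT-PCR and capillary electrophoresis fluorescence; DMSO serves as baseline.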

The target in experiment [12] is Transcription factor Sp1 (Homo sapiens) (UniProt P08047). The experiment can be described thus: ATG_Sp1_CIS: Attagene CIS-FACTORIAL HepG2 Assay for human Specificity Protein 1 (Sp1) (AID 2282961). The settings on record: HepG2 Sp1 cis-reporter transcription, actives raise or lower the signal. Put shortly:
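Measures mRNA induction of an Sp1-linked reporter in HepG2 cells 24 h post-dosing. Multiplexed reporters read by RT-PCR and capillary electrophoresis; DMSO serves as negative control and baseline.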

The nature of experiment [13]: ATG_SREBP_CIS: Attagene CIS-FACTORIAL HepG2 Assay for human Sterol Regulatory Element Binding (SREBP) (AID 2282962). The settings on record: HepG2 Attagene cis-factorial SREBP reporter, mRNA; actives raise or lower the signal. Put shortly: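 HepG2 cells transiently transfected with multiplexed cis-promoter reporter units sensing endogenous transcription factors; reporter mRNA measured 24 h after dosing by RT-PCR, 6-FAM labeling, HpaI digestion and capillary electrophoresis. Bidirectional fit versus DMSO.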

The target in experiment [14] is Signal transducer and activator of transcription 3 (Homo sapiens) (UniProt P40763). The experiment can be described thus: ATG_STAT3_CIS: Attagene CIS-FACTORIAL HepG2 Assay for human Signal Transducer and Activator of Transcription 3 (STAT3) (AID 2282963). The settings on record: HepG2, Attagene cis-factorial STAT3 reporter transcription; actives raise or lower the signal. Put shortly: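 After a 24 h compound incubation, total RNA from MRTU-transfected HepG2 cells was converted to cDNA and reporter sequences PCR-amplified, labelled and profiled by capillary electrophoresis. Gain and loss of signal were referenced to DMSO.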

Experiment [15] is described as follows: ATG_TA_CIS: Attagene CIS-FACTORIAL HepG2 Assay for human TA Basal Promoter (AID 2282964). The settings on record: HepG2 Attagene CIS-factorial TA basal promoter reporter; actives raise or lower the signal. Put shortly:
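HepG2 cells transiently transfected with multiple reporter units under cis promoter elements, reporting endogenous transcription factor activity; this endpoint tracks the TA basal promoter as background control. Reporter mRNA after 24 h dosing measured by RT-PCR/capillary electrophoresis; bidirectional fits versus DMSO.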

Experiment [16] in a line: ATG_GRE_CIS: Attagene CIS-FACTORIAL HepG2 Assay for human Glucocorticoid Response Elements (GRE) (AID 2282947). The settings on record: HepG2 GRE cis-reporter, Attagene multiplex mRNA; actives raise or lower the signal. Put shortly:
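Assay uses human hepatoma HepG2 cells transfected with cis-promoter reporter units, exposed 24 h. mRNA from reporters detected by RT-PCR plus capillary electrophoresis; DMSO serves as negative control and baseline.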

Experiment [17] is described as follows: ATG_Sox_CIS: Attagene CIS-FACTORIAL HepG2 Assay for human SRY-box transcription factor (SOX) (AID 2282960). The settings on record: HepG2 Attagene cis-factorial SOX reporter, mRNA; actives raise or lower the signal. Put shortly: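 Cells were transfected with reporter constructs under cis-regulatory promoters, then exposed to chemicals for 24 h. Reporter transcripts were quantified by fluorescence after RT-PCR and capillary electrophoresis; activity was fitted in both directions against DMSO.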

Experiment [18] deals with Bile acid receptor (Homo sapiens) (UniProt Q96RI1). The experiment can be described thus: ATG_IR1_CIS: Attagene CIS-FACTORIAL HepG2 Assay for human Nuclear Receptor Subfamily 1 Group H Member 4 (NR1H4), IR1 submotif (AID 2282946). The settings on record: IR1 reporter transcription, actives raise or lower the signal. The procedure, abridged:
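Cells (human HepG2) carry transiently transfected cis-promoter reporter transcription units. Compounds are incubated 24 h, total RNA is reverse-transcribed and amplified, and labelled fragments are resolved by capillary electrophoresis. Curves use DMSO as baseline.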

Experiment [19] in a line: ATG_PBREM_CIS: Attagene CIS-FACTORIAL HepG2 Assay for human Phenobarbital-responsive Enhancer Module (PBREM) (AID 2282955). The settings on record: HepG2 PBREM cis-reporter, Attagene multiplexed transcription; actives raise or lower the signal. Put shortly:
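HepG2, transient MRTU transfection, 24 h dosing; RNA → oligo(dT) RT → PCR → 6-FAM extension → HpaI → CE. Bidirectional fit vs DMSO.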

Experiment [20] can be described thus: ATG_PPRE_CIS: Attagene CIS-FACTORIAL HepG2 Assay for human Peroxisome Proliferator-activated Response Element (PPRE) (AID 2282958). The settings on record: HepG2 PPRE cis-element reporter, Attagene transcription factor profiling; actives raise or lower the signal. Put shortly: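 Transcript-level reporter induction in transfected HepG2 cells after 24 h chemical exposure, quantified by fluorescence from RT-PCR products separated by capillary electrophoresis.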

Active and inactive are the calls of the source. The calls were made as follows: active = hit-call score of the fitted dose curve at least 0.9, where 1 is the maximum; inactive = score below 0.9.

Transcription factor Sp1 (Homo sapiens), sequence (P08047 whole entry, looked up): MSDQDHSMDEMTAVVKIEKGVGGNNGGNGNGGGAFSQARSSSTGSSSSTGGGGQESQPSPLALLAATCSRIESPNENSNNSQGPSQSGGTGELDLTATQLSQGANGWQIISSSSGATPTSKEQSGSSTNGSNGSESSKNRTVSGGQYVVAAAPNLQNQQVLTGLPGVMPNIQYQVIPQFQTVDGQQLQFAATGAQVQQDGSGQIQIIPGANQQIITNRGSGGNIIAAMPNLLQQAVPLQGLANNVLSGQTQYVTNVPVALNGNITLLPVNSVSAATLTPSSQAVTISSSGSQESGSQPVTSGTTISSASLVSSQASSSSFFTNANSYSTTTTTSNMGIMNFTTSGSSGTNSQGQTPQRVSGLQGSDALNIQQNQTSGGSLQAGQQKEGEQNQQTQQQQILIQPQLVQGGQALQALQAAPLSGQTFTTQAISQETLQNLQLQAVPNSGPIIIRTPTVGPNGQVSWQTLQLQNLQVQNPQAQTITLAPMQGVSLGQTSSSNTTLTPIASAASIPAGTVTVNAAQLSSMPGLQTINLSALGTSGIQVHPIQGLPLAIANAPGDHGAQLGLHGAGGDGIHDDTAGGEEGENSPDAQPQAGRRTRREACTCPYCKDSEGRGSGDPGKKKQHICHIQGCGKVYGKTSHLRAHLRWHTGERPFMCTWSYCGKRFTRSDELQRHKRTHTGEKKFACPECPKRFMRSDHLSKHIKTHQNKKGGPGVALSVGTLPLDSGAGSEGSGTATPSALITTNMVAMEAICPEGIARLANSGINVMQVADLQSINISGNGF
Paired box protein Pax-6 (Homo sapiens), sequence (P26367 whole entry, looked up): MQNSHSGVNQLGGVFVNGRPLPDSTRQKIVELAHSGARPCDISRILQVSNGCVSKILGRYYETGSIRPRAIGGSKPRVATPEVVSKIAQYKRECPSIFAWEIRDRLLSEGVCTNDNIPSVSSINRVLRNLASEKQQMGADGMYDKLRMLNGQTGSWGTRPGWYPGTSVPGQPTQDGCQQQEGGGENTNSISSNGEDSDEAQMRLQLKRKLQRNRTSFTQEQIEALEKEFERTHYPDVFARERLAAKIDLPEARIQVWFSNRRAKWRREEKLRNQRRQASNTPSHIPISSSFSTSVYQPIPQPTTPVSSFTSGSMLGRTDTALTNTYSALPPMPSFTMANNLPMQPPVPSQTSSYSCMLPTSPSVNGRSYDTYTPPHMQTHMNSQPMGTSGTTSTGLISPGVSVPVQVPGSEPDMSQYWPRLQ
Heat shock factor protein 1 (Homo sapiens), sequence (Q00613 whole entry, looked up): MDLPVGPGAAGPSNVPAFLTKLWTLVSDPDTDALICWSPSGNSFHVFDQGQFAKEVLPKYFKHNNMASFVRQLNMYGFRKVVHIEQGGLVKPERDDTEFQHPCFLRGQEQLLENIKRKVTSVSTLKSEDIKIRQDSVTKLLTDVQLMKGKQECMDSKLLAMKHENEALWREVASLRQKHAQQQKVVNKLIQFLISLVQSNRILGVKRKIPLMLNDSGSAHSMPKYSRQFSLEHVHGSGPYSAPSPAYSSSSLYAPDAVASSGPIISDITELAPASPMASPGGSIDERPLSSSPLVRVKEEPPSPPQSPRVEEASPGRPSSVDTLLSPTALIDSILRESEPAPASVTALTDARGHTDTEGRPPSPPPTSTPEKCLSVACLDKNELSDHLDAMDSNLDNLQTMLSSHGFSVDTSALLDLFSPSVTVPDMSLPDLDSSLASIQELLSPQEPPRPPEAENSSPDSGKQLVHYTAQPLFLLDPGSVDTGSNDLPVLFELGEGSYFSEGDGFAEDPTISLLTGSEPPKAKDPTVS
Hepatocyte nuclear factor 6 (Homo sapiens), sequence (Q9UBC0 whole entry, looked up, the tested form may be a part): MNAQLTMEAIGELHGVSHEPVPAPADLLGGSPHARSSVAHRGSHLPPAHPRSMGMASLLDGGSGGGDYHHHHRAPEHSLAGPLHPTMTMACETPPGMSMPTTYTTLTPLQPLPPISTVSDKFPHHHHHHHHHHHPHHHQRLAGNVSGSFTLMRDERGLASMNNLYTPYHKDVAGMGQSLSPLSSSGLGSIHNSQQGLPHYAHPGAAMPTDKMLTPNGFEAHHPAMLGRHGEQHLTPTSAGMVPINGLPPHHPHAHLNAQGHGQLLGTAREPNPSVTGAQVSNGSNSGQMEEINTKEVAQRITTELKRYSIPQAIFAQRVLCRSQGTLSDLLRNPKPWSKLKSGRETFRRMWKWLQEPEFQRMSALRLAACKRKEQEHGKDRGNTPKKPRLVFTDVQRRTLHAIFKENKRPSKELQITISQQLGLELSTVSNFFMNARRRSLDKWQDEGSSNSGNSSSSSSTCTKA
Hypoxia-inducible factor 1-alpha (Homo sapiens), sequence (Q16665 whole entry, looked up): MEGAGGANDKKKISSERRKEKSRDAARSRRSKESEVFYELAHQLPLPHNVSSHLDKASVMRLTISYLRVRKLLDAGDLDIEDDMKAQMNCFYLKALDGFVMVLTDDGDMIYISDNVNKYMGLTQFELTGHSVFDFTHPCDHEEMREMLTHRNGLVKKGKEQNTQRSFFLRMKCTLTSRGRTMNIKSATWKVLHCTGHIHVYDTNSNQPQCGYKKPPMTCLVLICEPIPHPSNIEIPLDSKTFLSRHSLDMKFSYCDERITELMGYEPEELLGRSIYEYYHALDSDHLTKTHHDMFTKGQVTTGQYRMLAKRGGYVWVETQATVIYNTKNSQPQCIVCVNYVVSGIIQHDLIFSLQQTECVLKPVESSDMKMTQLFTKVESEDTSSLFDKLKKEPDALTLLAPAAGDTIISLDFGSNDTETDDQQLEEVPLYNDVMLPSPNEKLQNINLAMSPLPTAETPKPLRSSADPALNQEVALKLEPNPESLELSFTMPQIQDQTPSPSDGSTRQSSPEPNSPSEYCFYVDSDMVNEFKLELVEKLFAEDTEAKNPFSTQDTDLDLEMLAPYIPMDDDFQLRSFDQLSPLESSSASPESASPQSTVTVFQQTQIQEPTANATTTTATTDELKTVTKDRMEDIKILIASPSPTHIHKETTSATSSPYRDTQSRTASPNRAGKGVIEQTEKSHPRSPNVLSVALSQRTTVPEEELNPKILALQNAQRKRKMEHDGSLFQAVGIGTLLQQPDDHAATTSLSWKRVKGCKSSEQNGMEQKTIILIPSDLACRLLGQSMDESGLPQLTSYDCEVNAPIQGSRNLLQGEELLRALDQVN
Signal transducer and activator of transcription 3 (Homo sapiens), sequence (P40763 whole entry, looked up): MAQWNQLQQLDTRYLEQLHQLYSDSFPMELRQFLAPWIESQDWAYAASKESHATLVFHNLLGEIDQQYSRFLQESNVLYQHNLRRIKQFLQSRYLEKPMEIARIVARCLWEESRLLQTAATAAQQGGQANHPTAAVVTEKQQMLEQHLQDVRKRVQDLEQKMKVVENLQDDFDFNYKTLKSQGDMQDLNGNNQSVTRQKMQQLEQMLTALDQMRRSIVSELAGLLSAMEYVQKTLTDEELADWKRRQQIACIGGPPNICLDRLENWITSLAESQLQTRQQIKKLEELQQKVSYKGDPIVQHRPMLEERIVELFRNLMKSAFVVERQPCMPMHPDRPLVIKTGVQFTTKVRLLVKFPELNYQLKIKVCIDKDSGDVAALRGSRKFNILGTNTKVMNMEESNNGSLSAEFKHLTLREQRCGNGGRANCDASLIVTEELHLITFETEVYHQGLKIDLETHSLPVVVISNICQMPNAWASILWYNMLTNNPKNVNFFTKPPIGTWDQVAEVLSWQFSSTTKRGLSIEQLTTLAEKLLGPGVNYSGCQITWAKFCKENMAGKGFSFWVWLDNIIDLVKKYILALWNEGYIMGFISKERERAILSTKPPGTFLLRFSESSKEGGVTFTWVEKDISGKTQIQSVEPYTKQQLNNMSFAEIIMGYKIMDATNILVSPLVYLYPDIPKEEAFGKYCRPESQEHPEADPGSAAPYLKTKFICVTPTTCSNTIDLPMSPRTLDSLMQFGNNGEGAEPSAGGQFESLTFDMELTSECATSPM
Bile acid receptor (Homo sapiens), sequence (Q96RI1 whole entry, looked up, the tested form may be a part): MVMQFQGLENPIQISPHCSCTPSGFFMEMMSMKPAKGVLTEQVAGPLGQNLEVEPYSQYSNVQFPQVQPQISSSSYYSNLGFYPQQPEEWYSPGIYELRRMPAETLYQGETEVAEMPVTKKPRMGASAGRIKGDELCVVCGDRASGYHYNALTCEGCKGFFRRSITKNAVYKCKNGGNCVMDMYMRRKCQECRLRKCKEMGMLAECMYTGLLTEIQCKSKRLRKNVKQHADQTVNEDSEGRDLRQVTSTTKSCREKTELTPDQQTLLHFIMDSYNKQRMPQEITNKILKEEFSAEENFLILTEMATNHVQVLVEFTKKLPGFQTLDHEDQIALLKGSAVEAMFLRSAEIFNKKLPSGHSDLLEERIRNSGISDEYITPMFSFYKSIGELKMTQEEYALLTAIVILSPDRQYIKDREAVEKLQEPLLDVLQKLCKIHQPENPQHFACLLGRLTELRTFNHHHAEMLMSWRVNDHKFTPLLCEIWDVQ

`OC[C@@H](O)[C@@H](O)[C@H](O)[C@H](O)CO`: the result in [1], in experiment [2], in experiment [3], in [4], in [5] and in [6] was inactive. Moreover, the compound was called inactive in experiment [7], in experiment [8], in experiment [9], in [10], in experiment [11] and in experiment [12]. Moreover, the compound was called inactive in experiment [13], in experiment [14] and in experiment [15].

Turning to `CC(=O)Oc1ccccc1C(=O)O`, the compound was called inactive in [1], in experiment [16], in experiment [2], in experiment [3], in [4] and in experiment [6]. Besides, the outcome in [8], in [9], in experiment [17], in experiment [12], in [13] and in experiment [14] was inactive. In [15], the call was inactive. In experiment [10], the AC50 was 26900 nM (active).

With `CCc1c(C(=O)NN2CCCCC2)nn(-c2ccc(Cl)cc2Cl)c1-c1ccc(Br)cc1`, the half-maximal activity concentration (AC50) was 2400 nM (active) in experiment [18]; 3670 nM (active) in experiment [2]; 387 nM (active) in experiment [5]; 4760 nM (active) in experiment [8]; 1750 nM (active) in experiment [9]; 147 nM (active) in [10]. Moreover, the concentration at half-maximal activity (AC50) in [13] was 719 nM (active). For the same compound, the outcome in experiment [3], in experiment [4], in [6], in [7], in experiment [19] and in [20] was inactive. Further, the outcome in [11], in experiment [17], in experiment [12], in experiment [14] and in [15] was inactive.

As for `Cc1cccc(C)c1O`, the call in experiment [1], in experiment [2], in experiment [4], in experiment [5], in [6] and in [7] was inactive. The outcome in experiment [8], in [19], in experiment [9], in experiment [10], in experiment [20] and in experiment [11] was inactive. Moreover, the outcome in [17], in experiment [12], in [13], in experiment [14] and in [15] was inactive.
